Results: the supplement of paper PMC3545927
This is one part of the list. The hit rate among all sequences tested is not known here.

Biological target: furin, P09958
Experiment: furin cleavage Z-score vs untreated control; higher = more cleavage, active = 3.5 or more, inactive = 1 or less, 8 variable residues between constant flanks
Procedure, shortened: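 Furin cleavage was scored on 8-mer peptides joined to a cDNA oligonucleotide and bound to magnetic beads at the N-terminus. Digestion with purified furin (1:10 enzyme:substrate, 0.01 ml, 50 mM HEPES pH 7.5, CaCl2, NaCl) lasted 7.5, 15 or 30 min. Freed DNA was tagged with adapters by PCR, sequenced and counted; the cleavage Z-score is the lowess-adjusted log count versus furin-free reactions, scaled by median absolute deviation.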

Sequence of furin, P09958 (P09958 whole entry): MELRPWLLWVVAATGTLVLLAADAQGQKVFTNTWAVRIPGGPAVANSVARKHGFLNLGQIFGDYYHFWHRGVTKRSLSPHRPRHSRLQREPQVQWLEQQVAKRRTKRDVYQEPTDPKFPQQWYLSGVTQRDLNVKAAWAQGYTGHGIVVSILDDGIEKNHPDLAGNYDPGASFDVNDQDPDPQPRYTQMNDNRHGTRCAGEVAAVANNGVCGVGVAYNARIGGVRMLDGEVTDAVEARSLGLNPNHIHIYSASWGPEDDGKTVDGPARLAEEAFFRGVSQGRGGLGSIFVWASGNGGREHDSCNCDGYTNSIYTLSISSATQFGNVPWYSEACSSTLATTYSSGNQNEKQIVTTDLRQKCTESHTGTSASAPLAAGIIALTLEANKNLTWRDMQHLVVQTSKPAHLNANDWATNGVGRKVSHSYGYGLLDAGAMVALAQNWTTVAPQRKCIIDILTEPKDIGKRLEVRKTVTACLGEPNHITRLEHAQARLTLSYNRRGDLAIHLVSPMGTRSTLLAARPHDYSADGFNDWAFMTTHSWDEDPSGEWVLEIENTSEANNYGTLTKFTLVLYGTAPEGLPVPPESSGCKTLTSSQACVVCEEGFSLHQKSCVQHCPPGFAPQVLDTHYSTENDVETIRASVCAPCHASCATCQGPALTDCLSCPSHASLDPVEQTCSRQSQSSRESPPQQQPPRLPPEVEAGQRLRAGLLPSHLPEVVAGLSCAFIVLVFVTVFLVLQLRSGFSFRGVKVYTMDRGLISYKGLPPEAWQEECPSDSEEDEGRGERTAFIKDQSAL

Sequence	furin cleavage Z-score (7.5 min)	furin cleavage Z-score (15 min)	furin cleavage Z-score (30 min)
CATTPCSASWAGNASASA [HC1883]	-0.499 (inactive)	0.682 (inactive)	-0.342 (inactive)
CAVVGCSMSYAGNASASA [HC2036]	1.64	-0.0657 (inactive)	1.23
CASTPCSGSWAGNASASA [HC1837]	-0.691 (inactive)	-0.464 (inactive)	-0.623 (inactive)
CARPWKSVALAGNASASA [FS-1765]	1.43	0.873 (inactive)	-0.932 (inactive)
CARRARSPHDAGNASASA [FS-1834]	8.36 (active)	9.74 (active)	9.02 (active)
CARPRRSLALAGNASASA [FS-2504]	7.93 (active)	10.2 (active)	8.84 (active)
CARPRRVIARAGNASASA [FS-2746]	0.722 (inactive)	0.121 (inactive)	1.35
CARRARSWAEAGNASASA [FS-1772]	0.748 (inactive)	2.17	4.73 (active)
CARPRRELSLAGNASASA [FS-2501]	9.83 (active)	9.15 (active)	8.79 (active)
CARRARSSVCAGNASASA [FS-2771]	-0.135 (inactive)	0.0716 (inactive)	2.53
CARRARAVHDAGNASASA [FS-2769]	0.991 (inactive)	0.269 (inactive)	0.722 (inactive)
CALAVFGPLWAGNASASA [HC607]	0.672 (inactive)	0.344 (inactive)	1.61
CALPGCSFSIAGNASASA [HC245]	-0.725 (inactive)	0.0221 (inactive)	1.53
CAEVVTSTWEAGNASASA [HC2252]	1.19	1.24	-0.113 (inactive)
CATTPCSGSKAGNASASA [HC1934]	-0.794 (inactive)	0.477 (inactive)	-0.455 (inactive)
CASTGLYHVTAGNASASA [HC259]	1.56	0.496 (inactive)	-0.862 (inactive)
CAMEECSQLLAGNASASA [HC1745]	0.641 (inactive)	1.59	1.09
CANTRPPLGNAGNASASA [HC431]	-0.78 (inactive)	-0.196 (inactive)	0.451 (inactive)
CAYLEVVTSTAGNASASA [HC2269]	1.41	0.163 (inactive)	0.356 (inactive)
CARRARFLHEAGNASASA [FS-2177]	0.34 (inactive)	2.97	5.38 (active)
CARRGRFKGLAGNASASA [FS-2773]	-2.35 (inactive)	0.257 (inactive)	-0.0126 (inactive)
CARRARSLALAGNASASA [FS-2770]	4.92 (active)	6.9 (active)	6.89 (active)
CARRGREILLAGNASASA [HC663]	2.14	3.52 (active)	5.12 (active)
CARRARVVHMAGNASASA [FS-2772]	-0.133 (inactive)	-2.18 (inactive)	-0.247 (inactive)
CARPRRETCHAGNASASA [FS-2358]	7.06 (active)	6.02 (active)	6.63 (active)
CARRGRSRSRAGNASASA [FS-2774]	-0.725 (inactive)	-0.261 (inactive)	-0.331 (inactive)
CARPQRSACHAGNASASA [FS-1832]	-0.244 (inactive)	1.03	2.47
